# The source made the active and inactive calls. The calls were made as follows: active = hit-call score of the fitted dose curve at least 0.9, where 1 is the maximum; inactive = score below 0.9.
# Test: ATG_PBREM_CIS: Attagene CIS-FACTORIAL HepG2 Assay for human Phenobarbital-responsive Enhancer Module (PBREM) (AID 2282955)
# Conditions: HepG2 PBREM cis-reporter, Attagene multiplexed transcription; actives raise or lower the signal
# In short: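 Measures endogenous factor action on a phenobarbital-responsive enhancer module. HepG2 transiently carrying cis reporters, 24 h treatment, mRNA read-out by RT-PCR plus capillary electrophoresis.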
Compound,outcome,AC50
CCOP(O)OCC,inactive,–
O=c1[nH]c(Cl)c(Cl)cc1Cl,inactive,–
[CH3][Sn]([Cl])([Cl])[Cl],inactive,–
Nc1c(Cl)c(Cl)c(Cl)c(Cl)c1Cl,inactive,–
COC(=O)c1ccccc1S(=O)(=O)NC(=O)Nc1nc(C)cc(C)n1,inactive,–
Nc1ccccc1C(=O)OCCc1ccccc1,–,21.3 µM (active)
N#Cc1cccc(C#N)c1,inactive,–
Nc1cc(Cl)cc(Cl)c1,inactive,–
COc1ncc(F)c2nc(S(=O)(=O)Nc3c(F)cccc3F)nn12,inactive,–
COC(C)(C)CCC[C@H](C)C/C=C/C(C)=C/C(=O)OC(C)C,inactive,–
[CH3][Sn]([CH3])([Cl])[Cl],inactive,–
BrCBr,inactive,–
CCc1cccc(C)c1N(C(=O)CCl)[C@@H](C)COC,inactive,–
O=P1(NCCCl)OCCCN1CCCl (stereo unspecified),inactive,–
CC(Cc1ccc(C(C)(C)C)cc1)CN1C[C@@H](C)O[C@@H](C)C1 (stereo partly specified),–,12.8 µM (active)
O=C(O)c1cc[c]([Hg][Cl])cc1,inactive,–
O=S(=O)(c1ccccc1)c1ccccc1,inactive,–
Clc1ccc(-c2ccccc2)cc1,inactive,–
CN(C)C(=O)C(c1ccccc1)c1ccccc1,inactive,–
C=CCc1ccc(OC(=O)Cc2ccccc2)c(OC)c1,inactive,–
O=P(O)(Oc1ccccc1)Oc1ccccc1,inactive,–
CC1CCCC1.[C-]#[O+].[C-]#[O+].[C-]#[O+].[Mn],inactive,–
O=C(O)COc1ccccc1,inactive,–
[Cl][Sb]([Cl])[Cl],inactive,–
CCC(=O)c1ccc(Cl)cc1,inactive,–
Cc1ccc(N(SC(F)(Cl)Cl)S(=O)(=O)N(C)C)cc1,inactive,–

# Reference: PubChem BioAssay (EPA / NIEHS)
